# According to PubChem BioAssay (Tox21):
# Values without a mark were called inactive. Inconclusive results are not listed. Entries that show only a call come without a potency. Activity calls are given as the source filed them. Unless noted, the call rests on the fitted dose curve.
# Tests used:
# [1] = Nuclear factor erythroid 2-related factor 2/antioxidant responsive element (Nrf2/ARE) small molecule agonists: qHTS cell viability counter screen in human keratinocytes (AID 1919968; active means well fitted curve in the direction sought with a large enough effect in the repeat runs; an effect the other way counts as inactive or inconclusive; further: nearly all actives have a fitted effect of over 55% in size; further: potency means the concentration at half of the fitted maximal effect)
# Procedure, shortened: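 Viability counter-screen: KeratinoSens reporter cells, DMSO-delivered compounds, 23 h at 37 C, CellTiter-Fluor fluorescence.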
# [2] = Nuclear factor erythroid 2-related factor 2/antioxidant responsive element (Nrf2/ARE) small molecule agonists: luciferase reporter gene qHTS assay in human keratinocytes (AID 1919969); further: nearly all actives have a fitted effect of over 35% in size; further: potency means the concentration at half of the fitted maximal effect
# [3] = molecular target: KiSS-1 receptor (Homo sapiens) (UniProt Q969F8); assay: Human kisspeptin (KISS1R) small molecule agonists, calcium flux assay in KISS1R-HEK293 cells (AID 1920064; active means well fitted curve in the direction sought with a large enough effect in the repeat runs; an effect the other way counts as inactive or inconclusive)
# KiSS-1 receptor (Homo sapiens), sequence (Q969F8 whole entry, looked up): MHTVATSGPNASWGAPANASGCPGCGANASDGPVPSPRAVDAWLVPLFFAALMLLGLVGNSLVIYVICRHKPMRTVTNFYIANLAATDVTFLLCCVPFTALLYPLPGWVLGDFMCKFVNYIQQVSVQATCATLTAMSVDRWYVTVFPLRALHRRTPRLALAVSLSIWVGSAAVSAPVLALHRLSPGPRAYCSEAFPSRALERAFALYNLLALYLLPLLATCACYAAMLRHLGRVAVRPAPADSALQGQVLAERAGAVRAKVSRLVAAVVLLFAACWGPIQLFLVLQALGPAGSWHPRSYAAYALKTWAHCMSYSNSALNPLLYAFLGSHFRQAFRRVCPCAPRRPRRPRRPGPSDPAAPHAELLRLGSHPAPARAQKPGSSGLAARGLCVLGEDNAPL
# Procedure, shortened: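 Intracellular calcium mobilization in KISS1R-HEK293 cells was recorded by fluorescence (Ex/Em 480/540) for 3 min following compound addition to cells pre-loaded 1 h with calcium dye.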
# [4] = G protein-coupled receptor (GPCR) small molecule agonists, calcium flux assay: HEK293 wild type cell line counter screen (AID 1920065)
# Procedure, shortened: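 In this agonist-mode screen, ATP is the positive control and DMSO the vehicle. Cells grow 18 h before a 1 h dye incubation at 37 C; signal is taken at Ex/Em 480/540 over 3 min.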
# [5] = p53 small molecule agonists, cell-based qHTS assay with human liver microsomes: qHTS cell viability counter screen (AID 1963579); further: nearly all actives have a fitted effect of over 45% in size; further: potency means the concentration at half of the fitted maximal effect
# Procedure, shortened: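 Seed p53RE-bla cells at 4,000 per well; incubate 5 h at 37 C; add compound, human liver microsomes and NADPH; incubate 16 h at 37 C; add CellTiter-Glo; after 30 min at room temperature, read luminescence.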
# [6] = p53 small molecule agonists, cell-based qHTS assay with rat liver microsomes: qHTS cell viability counter screen (AID 1963580); further: nearly all actives have a fitted effect of over 45% in size
# Procedure, shortened: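 Intracellular ATP, by CellTiter-Glo luminescence, defines viability. HCT-116 p53RE-bla cells, 4,000 per well, were compound-treated in the presence of rat liver microsomes and NADPH for 16 h at 37 C.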
# [7] = p53 small molecule agonists, cell-based qHTS assay: qHTS cell viability counter screen (AID 1963581); further: nearly all actives have a fitted effect of over 45% in size
# Procedure, shortened: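 Compounds are pinned onto HCT-116 p53RE-bla cells and left 16 h at 37 C. Following the reporter FRET read, ATP is quantified by CellTiter-Glo luminescence after 30 min at room temperature.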
# [8] = molecular target: 5-hydroxytryptamine receptor 2A (Homo sapiens) (UniProt P28223); assay: 5-hydroxytryptamine receptor 2A (HTR2A) small molecule antagonists, cell-based qHTS assay (AID 1963586); further: nearly all actives have a fitted effect of over 45% in size; further: potency means the concentration at half of the fitted maximal effect
# 5-hydroxytryptamine receptor 2A (Homo sapiens), sequence (P28223 whole entry, looked up): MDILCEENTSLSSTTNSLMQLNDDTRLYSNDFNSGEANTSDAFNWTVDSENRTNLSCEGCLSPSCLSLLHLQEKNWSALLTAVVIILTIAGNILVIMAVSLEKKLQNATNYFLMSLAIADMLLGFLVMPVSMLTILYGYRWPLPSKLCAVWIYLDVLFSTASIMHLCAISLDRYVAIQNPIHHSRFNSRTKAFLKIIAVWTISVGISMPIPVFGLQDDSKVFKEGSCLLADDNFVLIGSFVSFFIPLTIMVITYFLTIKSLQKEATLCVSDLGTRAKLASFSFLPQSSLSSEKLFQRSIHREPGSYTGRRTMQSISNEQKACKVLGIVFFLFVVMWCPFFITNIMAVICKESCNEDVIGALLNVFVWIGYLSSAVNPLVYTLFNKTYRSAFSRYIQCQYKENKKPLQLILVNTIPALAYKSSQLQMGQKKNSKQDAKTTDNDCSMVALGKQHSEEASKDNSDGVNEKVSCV
# Procedure, shortened: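 Antagonist-mode intracellular calcium assay: DOI (4 nM) added after 5 min compound pre-incubation at room temperature to dye-loaded HTR2A-CHO cells. Fluorescence followed for 3 min, sampled every second.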
# [9] = molecular target: 5-hydroxytryptamine receptor 2A (Homo sapiens) (UniProt P28223); assay: 5-hydroxytryptamine receptor 2A (HTR2A) small molecule agonists, cell-based qHTS assay (AID 1963587); further: nearly all actives have a fitted effect of over 30% in size; further: potency means the concentration at half of the fitted maximal effect
# Procedure, shortened: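 Kinetic calcium-flux fluorescence (2 min, 1 sec intervals) after compound addition in agonist mode. HTR2A-CHO cells were cultured 18 h, then dye-loaded 1 h at 37 C.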
# [10] = molecular target: Muscarinic acetylcholine receptor M1 (Homo sapiens) (UniProt P11229); assay: Cholinergic receptor muscarinic 1 (CHRM1) small molecule antagonists, cell-based qHTS assay (AID 1963588); further: nearly all actives have a fitted effect of over 40% in size
# Muscarinic acetylcholine receptor M1 (Homo sapiens), sequence (P11229 whole entry, looked up): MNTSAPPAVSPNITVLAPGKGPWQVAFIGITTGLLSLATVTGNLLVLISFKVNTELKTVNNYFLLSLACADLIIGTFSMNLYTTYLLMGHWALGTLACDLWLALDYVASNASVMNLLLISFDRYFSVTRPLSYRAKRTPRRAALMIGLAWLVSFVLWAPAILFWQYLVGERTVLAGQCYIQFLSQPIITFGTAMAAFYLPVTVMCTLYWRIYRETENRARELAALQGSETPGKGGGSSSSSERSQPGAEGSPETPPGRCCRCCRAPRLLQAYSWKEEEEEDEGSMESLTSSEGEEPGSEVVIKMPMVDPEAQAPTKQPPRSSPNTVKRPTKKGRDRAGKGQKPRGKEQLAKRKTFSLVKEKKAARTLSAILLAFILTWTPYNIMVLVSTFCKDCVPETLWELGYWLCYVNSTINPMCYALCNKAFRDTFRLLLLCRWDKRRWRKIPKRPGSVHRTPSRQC
# Procedure, shortened: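 CHRM1-CHO calcium-flux assay, antagonist mode. Cells were seeded 18 h, dye-loaded 1 h at 37 C and given compound for 5 min at RT, then acetylcholine was added at 50nM. FDSS fluorescence was read 3 min; 15 concentrations, three runs.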
# [11] = molecular target: Muscarinic acetylcholine receptor M1 (Homo sapiens) (UniProt P11229); assay: Cholinergic receptor muscarinic 1 (CHRM1) small molecule agonists, cell-based qHTS assay (AID 1963589); further: nearly all actives have a fitted effect of over 35% in size
# Procedure, shortened: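 Stable CHRM1-CHO cells (human receptor) were incubated 18 h, dye-loaded for 1 h at 37 C and exposed to test compounds for agonist activity, with calcium-dependent fluorescence followed kinetically.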
# [12] = molecular target: Beta-2 adrenergic receptor (Homo sapiens) (UniProt P07550); assay: Adrenergic beta2 receptor (ADRB2) small molecule antagonists, cell-based qHTS assay (AID 1963592); further: nearly all actives have a fitted effect of over 50% in size; further: potency means the concentration at half of the fitted maximal effect
# Beta-2 adrenergic receptor (Homo sapiens), sequence (P07550 whole entry, looked up): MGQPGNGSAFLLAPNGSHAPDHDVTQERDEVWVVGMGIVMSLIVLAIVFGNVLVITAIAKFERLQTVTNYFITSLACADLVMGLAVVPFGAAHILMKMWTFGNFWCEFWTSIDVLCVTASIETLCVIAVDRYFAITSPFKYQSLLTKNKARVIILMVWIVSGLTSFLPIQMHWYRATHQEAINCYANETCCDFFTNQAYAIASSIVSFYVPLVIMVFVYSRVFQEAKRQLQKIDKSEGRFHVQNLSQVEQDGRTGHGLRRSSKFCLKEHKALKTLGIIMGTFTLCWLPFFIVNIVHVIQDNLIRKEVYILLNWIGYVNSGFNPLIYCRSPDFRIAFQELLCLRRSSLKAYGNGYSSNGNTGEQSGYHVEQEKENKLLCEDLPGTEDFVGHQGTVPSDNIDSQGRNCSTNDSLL
# Procedure, shortened: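 Cells (CHO, stable ADRB2 overexpression) incubated 18-20hr at 37C; compounds added from DMSO; agonist mix (1nM isoproterenol, 100uM IBMX, 25uM Ro-20-1724) added; 0.5hr RT; d2-cAMP and anti-cAMP-cryptate added; 1hr RT; 665/615 nm read.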
# [13] = molecular target: D(2) dopamine receptor (Homo sapiens) (UniProt P14416); assay: Dopamine D2 receptor (DRD2) small molecule agonists, cell-based qHTS assay (AID 1963594); further: nearly all actives have a fitted effect of over 35% in size
# D(2) dopamine receptor (Homo sapiens), sequence (P14416 whole entry, looked up): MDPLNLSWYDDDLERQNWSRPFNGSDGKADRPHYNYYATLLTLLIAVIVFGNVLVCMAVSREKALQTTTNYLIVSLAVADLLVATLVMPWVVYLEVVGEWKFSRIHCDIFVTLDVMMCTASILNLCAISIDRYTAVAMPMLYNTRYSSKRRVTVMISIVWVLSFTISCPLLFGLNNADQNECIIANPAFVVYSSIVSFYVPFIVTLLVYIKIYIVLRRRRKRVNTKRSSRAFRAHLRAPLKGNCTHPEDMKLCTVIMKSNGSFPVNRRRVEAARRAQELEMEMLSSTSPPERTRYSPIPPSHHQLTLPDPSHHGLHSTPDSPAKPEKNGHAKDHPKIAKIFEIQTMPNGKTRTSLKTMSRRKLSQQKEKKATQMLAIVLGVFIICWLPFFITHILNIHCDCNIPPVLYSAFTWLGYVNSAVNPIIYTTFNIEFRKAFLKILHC
# Procedure, shortened: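 cAMP accumulation in DRD2-HEK293 cells measured by HTRF after 1 h detection; compounds added 10 min before NKH477 (200nM […]) forskolin-analogue stimulation, 30 min at room temperature, with Ro20-1724 present at 0.1 mM final.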
# [14] = molecular target: D(2) dopamine receptor (Homo sapiens) (UniProt P14416); assay: Dopamine D2 receptor (DRD2) small molecule antagonists, cell-based qHTS assay (AID 1963595; active means well fitted inhibition curve with a large enough effect in the signal ratio in the repeat runs, with a control signal flat; the % refers to the signal ratio; further: potency means the concentration at half of the fitted maximal effect)
# Procedure, shortened: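 HEK293 cells stably expressing DRD2 were preincubated with 0.1 mM Ro20-1724, then with compound for 10 min at room temperature. Cells were stimulated with 200 nM NKH477 plus 12 nM quinpirole for 30 min, and cAMP was read by HTRF.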
# [15] = p53 small molecule agonists, cell-based qHTS assay with rat liver microsomes (AID 1963578)
# Procedure, shortened: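 Fluorescence from a beta-lactamase reporter under a p53 response element was measured after cells had been incubated 16 h at 37 C with test compound and rat liver microsomes plus NADPH (0.5 mg/mL final each).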
# [16] = cAMP Responsive Elements (CRE) small molecule agonists, cell-based qHTS assay (AID 1963590)
# Procedure, shortened: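 FRET-based beta-lactamase readout (LiveBLAzer B/G, 2 h RT) quantified CRE activation in HEK 293T CRE-bla cells after 3 h treatment with DMSO-dissolved compounds.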
# [17] = cAMP Responsive Elements (CRE) small molecule antagonists, cell-based qHTS assay (AID 1963591; active means well fitted inhibition curve with a large enough effect in the signal ratio in the repeat runs, not every such curve was filed as active; the % refers to the signal ratio)
# Procedure, shortened: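 qHTS in CRE-bla HEK 293T cells: compound in DMSO, then 0.25 uM NKH477 (final), 3 h at 37 °C/5% CO2; beta-lactamase FRET read-out after 2 h substrate incubation.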
# [18] = p53 small molecule agonists, cell-based qHTS assay with human liver microsomes (AID 1963577)
# Procedure, shortened: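 Cells carrying a p53-responsive bla reporter were rested 5 h (37 C, 5% CO2) before compound transfer. Human liver microsomes plus NADPH, 0.5 mg/mL final apiece, supplied metabolism during the 16 h 37 C exposure.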
SMILES,Potency [1],Potency [2],Potency [3],Potency [4],Potency [5],Potency [6],Potency [7],Potency [8],Potency [9],Potency [10],Potency [11],Potency [12],Potency [13],Potency [14],Potency [15],Potency [16],Potency [17],Potency [18]
O=C(O)C1(C(=O)Nc2ccc(Cl)cc2Cl)CC1,inactive,inactive,inactive,inactive,inactive,inactive,inactive,33.4 µM (active),inactive,inactive,inactive,inactive,inactive,inactive,,,,
C[C@@H]1C[C@H]2[C@@H]3CCC4=CC(=O)C=C[C@]4(C)[C@@]3(F)[C@@H](O)C[C@]2(C)[C@@]1(O)C(=O)COC(=O)c1ccncc1,inactive,inactive,inactive,inactive,inactive,inactive,inactive,,inactive,inactive,inactive,inactive,,inactive,inactive,inactive,inactive,
O=C(O)CCc1nc2ccccc2[nH]1,inactive,inactive,inactive,inactive,inactive,inactive,inactive,inactive,inactive,inactive,inactive,inactive,inactive,inactive,inactive,inactive,inactive,
COc1cc(S(=O)(=O)Nc2ccccc2)c(OC)cc1N,inactive,inactive,inactive,inactive,inactive,inactive,inactive,inactive,inactive,inactive,inactive,inactive,inactive,inactive,,inactive,,
CCC/C=C(\C=O)CC,inactive,inactive,inactive,inactive,inactive,inactive,inactive,inactive,inactive,inactive,inactive,inactive,inactive,inactive,,inactive,inactive,
O=C1C=CC(=O)N1c1ccccc1,27.3 µM (active),15.4 µM (active),inactive,inactive,20.4 µM (active),,,inactive,24.5 µM (active),inactive,,,,13.7 µM (active),inactive,,,
CN[C@H]1CC[C@@H](c2ccc(Cl)c(Cl)c2)c2ccc(S(N)(=O)=O)cc21,61.1 µM (active),inactive,inactive,inactive,inactive,inactive,inactive,inactive,,,inactive,48.6 µM (active),,,,,,inactive
